Assay results as given in the supplement of paper PMC11417369.
Over roughly 25,000 sequences, “ln(normalized median fluorescence intensity)” has its median near 9.3; the highest 2% begin near 10. Shown is part of a subset that was picked to be rich in the highest values.

tested on: PF3D7_0420300 AP2 domain 1 (GST-tagged); assay: gcPBM binding intensity (ln(normalized median fluorescence intensity)); higher = stronger DNA binding
How it was run: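 Plasmodium falciparum DNA-binding domains carrying a GST tag were expressed in E. coli and applied for 1 h, at about 25 μg on average, to an Agilent 4 × 180k array. The array held primer-extended double-stranded 36-bp intergenic genomic probes together with negative controls, and binding took place in 1× PBS with 1% milk, 0.2 mg/ml BSA, 0.5% salmon testes DNA and 0.03% Triton X-100. An Alexa488 anti-GST antibody detected bound protein, and the array was scanned at 488 nm. Binding intensity is taken as the highest Masliner-normalised natural-log median intensity across replicate spots of either probe orientation.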

Row | Sequence | gcPBM binding intensity (ln)
1 | AAAAAAAAAAAAAAGGTGCATACTTTGAATTAATAT [GTGCAC_site9401] | 9.2
2 | TAAAAATATAGGTATACACACATATAAATATAAATA [CACACA_site7785] | 9.64
3 | CACCCCCACAGACACACACACACACCCATATATATA [CACACA_site364] | 10.3
4 | AATATTATTTAGGAGCGTACGTTTTATTTACATATT [XGTACX_site5188] | 9.4
5 | TATTTTCTCTTAAAAAGTACTCATATATACATTTAT [XGTACX_site7748] | 9.07
6 | CACGCGCACGAACACACACACACACGCATATAAATA [CACACA_site7103] | 10.3
7 | ATATTTACTCACGTCTTGCACTGAGCAAGCATTATA | 9.02
8 | AAAAAAAAAAGACACACACACACACGCATATACATA [CACACA_site7289] | 10.2
9 | TATAAATAAAGACACACACACATATAAATAAATATA [CACACA_site7155] | 10.1
10 | CATATACATAGACACACACACACATAAATAAATATA [CACACA_site6749] | 10.1
11 | TATATATATAAATACACACACACCCTAAAAATATAT [CACACA_site4970] | 10.1
12 | TATGTATAATTATTTTGTACTTATTAAATTTTTTTT [XGTACX_site5413] | 9.18
13 | AAAAAATACAAACACACACACACACCCATATATATA [CACACA_site3560] | 10.2
14 | ATGCTATATTAAAAACGTACAAACTGTTTAGAAAAA [XGTACX_site8943] | 9.12
15 | ATTATTACACAACGTTGTACATTTCAATATTTTTAT [XGTACX_site5096] | 9.52
16 | AAATTTGGTGAAGGATGTACTTTACCTAATACTTGT [XGTACX_site4825] | 9.21
17 | AATTATCAGGAATGATGTACTGAAATAAAAAAAAAA [XGTACX_site3280] | 9.11
18 | AAGTACATACATAAAACACACACATATATATATATA [CACACA_site8541] | 9.59
19 | TCACCATATAAACGTGCACACTACAAAAATATATAA [CACACA_site5413] | 9.26
20 | TAATAAATAAATGACACACACACACGCAAAAAAAAA [CACACA_site7275] | 10.1
21 | ACTTGTAAGAAACACACACACACACCCATATATATA [CACACA_site796] | 10.4
22 | ATTTAGAAAAAATATACACACAGCCTAAACATGCAT [CACACA_site4067] | 9.64
23 | GTAATTTTATATGGTTGTACATATATATATATATAT [XGTACX_site6659] | 9.32

Row | Sequence | gcPBM binding intensity (ln)
24 | TTATTTAGTATATTATGTACATACAATGCCTGGGAA [XGTACX_site4578] | 9.21
25 | TATATATATAAATACACACACACACCGATATATATA [CACACA_site5408] | 10.1
26 | TATATATATATACCAACACACATACATATATATATA [CACACA_site8530] | 9.68
27 | AAAAAATTCATATATACACACACGCACATATATATA [CACACA_site4226] | 9.84
28 | AGCACAGACGGACACACACACATATATATATATATA [CACACA_site4341] | 9.88
29 | ATAAAAATAAAATGGACACACATATATACATATTTG [CACACA_site3277] | 9.68
30 | ATAAAAAATATCACATAAAATAAAAAAAGAAAGGAT [XGTACX_negctrl_site294] | 9.62
31 | TATTTTTAATAAAAACGTACGGAATACAAAAAAAAT [XGTACX_site3477] | 9.4
32 | AATATAAGCAAATACACACACACATATAAATATGTA [CACACA_site7741] | 10.2
33 | TATGCAAGGAACCACACACACACACCGAAATGTATA [CACACA_site4573] | 10.1
34 | AAAAAAAAAAAACATACACACAAATATATACATACA [CACACA_site4011] | 9.89
35 | TATATATAGAAACACACACACACATATATATATATA [CACACA_site4116] | 9.96
36 | CACGCATATATACATACATGCATATATACATCCATG [TGCATGCA_site667] | 9.27
37 | TCATTTCACAGACACACACACACAATATATTTCCTT [CACACA_site9295] | 10.2
38 | TAATAAAAAATATATACACACAAATAAATAAATAAA [CACACA_site4037] | 9.83
39 | TACGTATGCCTGTGATGTACATATATATATACATAC [XGTACX_site4728] | 9.36
40 | TGTAGCCTGGAGAAGAGTACATAGTATCTGGTAGCT [XGTACX_site4943] | 9.12
41 | AATGGAAAAATAGGCACACACACATATATACATATA [CACACA_site1298] | 10.2
42 | CATATTAAAAATACATGTACATATATATTTAATATA [XGTACX_site8580] | 9.08
43 | TTCATTCATTTTATTACACACAAAAAAAAAAAAAAA [CACACA_site3680] | 9.07
44 | TATAGAAGCGTTCACACACACACATACATACCCATA [CACACA_site4915] | 10.3
45 | TATAAAATATAAATAAATAAATAAATATATATATAT [TGCATGCA_negctrl_site448] | 9.11
46 | CAAAGAGAAATAAACACACACAAAATAAAGAAAAAA [CACACA_site2245] | 9.74

Row | Sequence | gcPBM binding intensity (ln)
47 | AAAAAAAAAAAACATACACACATACATACCTATATA [CACACA_site6575] | 9.78
48 | TGTTATATCAATAATATATAATAATACCCTTCTTTT [CACACA_negctrl_site1682] | 9.06
49 | TTATACTAAATGAACACACACACATATATATATATA [CACACA_site99] | 9.81
50 | AAAAAATCAAAACACACACACACACCCAAAAAAAAA [CACACA_site1444] | 10.1
51 | AATAAATAAATAAATATATATATATATATATATATA [CACACA_negctrl_site708] | 8.86
52 | AATAAAAAGGAACACACACACACACCGATATATATA [CACACA_site5895] | 10.2
53 | AAATAACACTAATGATGTACTCAACTATTTATAATT [XGTACX_site8183] | 9.47
54 | AAGAATCATATTTAAACACACATACAGATATATATA [CACACA_site5787] | 9.51
55 | TATAAAATACTGTATCGATGGGGGAGGGCGCAGGGG [TGCATGCA_negctrl_site250] | 11
56 | TATGTGAATATAATCACACACAATACGGAAAGAGAC [CACACA_site7311] | 10.2
57 | TATATATATATATATGCATGTACATATATTTGTTAT [TGCATGCA_site379] | 9.57
58 | AATAATATATTTAGGGGTACATAATAATATATTTTA [XGTACX_site8366] | 9.27
59 | AAGGCAAACAAACACACACACATATATACCTATATA [CACACA_site5203] | 10
60 | TACACGCTAAAATACACACACACACCCACATATATA [CACACA_site4153] | 10.2
61 | AGTATACTCGGACACACACACACATATATATATATA [CACACA_site5031] | 10.2
62 | CACGCATACGGACACACACACACACCGATATATATA [CACACA_site4521] | 10.3
63 | TATATATATATTGAAGTGCAAAATACTGTACGTAAT | 9.4
64 | ATCAAGCACGGACACACACACACACCCAGACCCCCA [CACACA_site4360] | 10.1
65 | AAAAAGAAAATATATACACACCAAAAAAAAAAAAAA [CACACA_site5698] | 9.46
66 | CAAAAGAAGGTAAACACACACACACCCATACAAAAA [CACACA_site3765] | 10.1
67 | TACATAAATACATACATACACACATATATATATATA [CACACA_site2105] | 9.56
68 | TTACAAATAATTTGTTGTACGCTTTTTTTCTTTTTT [XGTACX_site7199] | 9.48
69 | TTTATTTTATCATTTGCACACGCACCCAGACATAAA [CACACA_site4347] | 9.39

Row | Sequence | gcPBM binding intensity (ln)
70 | TATATTGATGATGATAGTACGTATGATTAGAAAAAA [XGTACX_site8989] | 9.18
71 | AAAATTCTTCGGGGGAGTACAAGGATATTCTACGTT [XGTACX_site3974] | 9.53
72 | AAATTTGGCAGACACACACACACACGCACACGCACA [CACACA_site6423] | 10.3
73 | AAAAAAAAAAAAAACACACACACAAATACAAATGGT [CACACA_site1721] | 10.2
74 | ATTTATACATATAAACGTACATACATATATAATATT [XGTACX_site2969] | 9.3
75 | ATAAATAAAGGACACACACACACACTAGAAAAAAAA [CACACA_site5450] | 10
76 | AAAAAAAAAAAGAAGGGTACATATTATATATAATAT [XGTACX_site6204] | 9.43
77 | TAATTTTTAATTGTAGCATGCAGTATTTTTAAATAT [TGCATGCA_site140] | 8.97
78 | TACAATATTTTGAGACGTACATATATACATTTACAT [XGTACX_site5880] | 9.24
79 | AAAATACACGCATACACACACACACCGACACATATA [CACACA_site4523] | 10.2
80 | ATGTATATGTCTATATGTACTTATATTTTATTTTTT [XGTACX_site5902] | 9.37
81 | TGGGAGCACAGACACACACACACACCGATATATATA [CACACA_site8001] | 10.2
82 | AACAAATACAGACACACACACACACTAATAAAAAAA [CACACA_site8067] | 10.3
83 | TATATACGCATGCGCACACACAAGTGGGAAATTTGG [CACACA_site1785] | 9.52
84 | AGCACCCACCAACACACACACACACCCACCCACCGA [CACACA_site368] | 10.3
85 | TATATATAGAAACACACACACATATATATATATATA [CACACA_site773] | 9.74
86 | TACAGATATTATTGCACACATATAAAATACCCCCAA [CACACA_site6014] | 9.89
87 | TATATATGTATCATTACACACATGTATACTTATTTG [CACACA_site4138] | 9.71
88 | AAAAAAAATAGACACACACACATACACATAAATATA [CACACA_site7742] | 10.1
89 | TACATATATATAAATACACACACACCCACCTTATAA [CACACA_site9346] | 10.1
